Pf growth 96h: P. falciparum growth inhibition at 96 hour, primary screen for plastid delayed-death inhibitors. P. falciparum luciferase reporter growth, 96 h. Potency, µM (doses to about 28.7 µM), actives largely listed as inhibitors. actives 6.9% (n = 320,000). AID 504834; active means well fitted inhibition curve with a large enough effect; inconclusive means small, poorly fitted or top-dose-only effect, or another doubt; inactive means no such curve, though single readings can be large or run the other way
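Luminescence readout: decreased luciferase signal marks inhibited growth of reporter-expressing P. falciparum in infected red cells (2% hematocrit, 0.05% parasitemia final), exposed to compound two generations (96 h, 37 C, 5% CO2).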
NS1 function inh: influenza NS1 inhibition; Potency, µM (top dose mostly 46.1 µM); actives 0.4% (n = 270,000); AID 2326; further: actives are rising curves; nearly all actives have a fitted effect of over 50% in size
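Read-out: OD600 growth recovery of NS1-expressing budding yeast. Cells grown overnight at 30C in -URA glucose medium, washed, resuspended and diluted 1:100 in 2% galactose assay medium, pH 6.0. Same strain lacking NS1 served as positive control.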
SARS PLP yeast: SARS-CoV PLP inhibition in yeast | S. cerevisiae expressing SARS-CoV PLpro, growth rescue | Potency, µM (top dose mostly 32.9 µM), actives largely listed as activators | actives 0.19% (n = 330,000) | AID 485353; further: nearly all actives have a fitted effect of over 55% in size
Pf growth 48h: inhibits P. falciparum growth in the first generation, 48 h. AID 504832. actives 5.9% (n = 310,000). Potency, µM (doses to about 28.7 µM), most hits filed as inhibitors. P. falciparum luciferase growth in erythrocytes, 48 h; active means well fitted inhibition curve with a large enough effect; inconclusive means small, poorly fitted or top-dose-only effect, or another doubt; inactive means no such curve, though single readings can be large or run the other way
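Luminescence readout; reporter = integrated firefly luciferase in P. falciparum. RBC culture at 2% hematocrit, 0.1% parasitemia final, 37 C/5% CO2; decreased signal taken as growth inhibition.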
Each line names hits and unclear results; the compound was inactive in the other large screens. An excerpt weighted towards active compounds, which were near 10% of everything screened. Unless noted, the call rests on the fitted dose curve.

CCOC(=O)c1c(C=O)c(C)n(Cc2ccc(Cl)cc2)c1C	Pf growth 96h inconclusive, Pf growth 48h 1.9µM
Cc1cccc(OCCCC(=O)Nc2ccc(S(=O)(=O)Nc3onc(C)c3C)cc2)c1C	none
CCN(c1ccccc1)S(=O)(=O)c1ccc(C(=O)N(CCN(C)C)c2nc3c(F)cc(F)cc3s2)cc1	Pf growth 96h inconclusive
CCOc1cc(C(=O)Nc2ccc3c(c2)OCO3)ccc1OC(F)F	Pf growth 96h 9.3µM
O=c1cc(O)c2ccccc2n1Cc1ccccc1F	none (no result: NS1 function inh)
Cc1ccc(C)c(Cn2c3ccccc3c3cnn(CC(=O)NCc4ccccn4)c(=O)c32)c1	Pf growth 96h 12µM, Pf growth 48h inconclusive
CCN(CC)CCNCc1cc(Br)ccc1OCC(=O)NCc1ccccc1	Pf growth 96h 11.7µM, Pf growth 48h inconclusive
COc1ccc2nc3oc(C(=O)N4CCC(C(N)=O)CC4)cc3cc2c1	Pf growth 48h 11.7µM
COc1ccc(C2Nc3ccccc3C(=O)N2Cc2ccccc2)cc1CN1CCOCC1 (stereo not drawn)	Pf growth 96h 13.1µM, Pf growth 48h 8.28µM
CCOc1ccc(NC(=O)CN(C)C(=O)c2cccnc2Sc2ccc(C)c(C)c2)cc1OCC	none
O=C(Nc1ccc(N2CCN(Cc3ccccc3)CC2)cc1)c1ncn[nH]1	Pf growth 48h 5.9µM (no result: Pf growth 96h)
Cc1cc(C)c(S(=O)(=O)c2ccccc2)c(OC(=O)c2c(Cl)cc(Cl)cc2Cl)n1	Pf growth 48h 3.7µM
Cc1ccc(SCc2ccc(C(=O)Nc3ccccc3C(=O)NC(C)C)cc2)cc1	none
O=C(CSCc1cnn(-c2ccccc2)c1-n1cccc1)N1CCN(Cc2ccccc2)CC1	Pf growth 96h inconclusive (no result: Pf growth 48h)
COc1ccccc1CNC1CCN(Cc2ccccc2)CC1	Pf growth 96h inconclusive
COc1cc(C(=O)NCc2nnc(SCC(=O)NC3CCCCC3)o2)cc(OC)c1OC	Pf growth 96h inconclusive
CCCCCCNC(=O)N[C@@H](Cc1ccc(O)cc1)C(=O)NCCC[C@H]1CN2C(=NC[C@H]2C)N1CC1CCC1	Pf growth 96h 3.29µM, Pf growth 48h 9.28µM
CCCC(=O)Nc1ccc(OC[C@@H](O)CNC(C)C)c(C(C)=O)c1	none (no result: NS1 function inh, SARS PLP yeast)
COc1ccc(C2Nc3ccccc3C(=O)N2Cc2ccccc2)cc1COc1ccc(Cl)cc1Cl (stereo not drawn)	Pf growth 48h 1.65µM (no result: NS1 function inh)
COC(=O)c1ccccc1CSc1nsc(/C=C/N(C)C)c1C#N	Pf growth 48h inconclusive
Clc1ccc(CNC2CCN(Cc3ccccc3)CC2)cc1	Pf growth 96h inconclusive, Pf growth 48h 4.1µM
Cc1ccccc1NC(=O)COc1ccc(Br)cc1CNCCCO	Pf growth 96h 1.85µM, Pf growth 48h inconclusive
CCOC(=O)C1CCN(C(=O)c2cc3cc4ccc(OC)cc4nc3o2)CC1	Pf growth 96h inconclusive
CCC(=O)c1ccc(OCC(=O)N2CCN(S(=O)(=O)c3ccc(Cl)s3)CC2)cc1	Pf growth 96h 10µM, Pf growth 48h inconclusive (no result: NS1 function inh)
CC(C)C[C@H](NC(=O)NCc1ccccc1Cl)C(=O)O	Pf growth 96h 0.93µM
CN(C)c1nc(Nc2ccc(F)cc2)nc(Oc2ccc(F)cc2)n1	Pf growth 96h inconclusive
O=C(COc1ccc(S(=O)(=O)NC2CCCCC2)cc1Cl)Nc1ccc2c(c1)OCO2	Pf growth 96h 10µM (no result: Pf growth 48h)
O/N=C/c1cc2ccccc2n1Cc1ccccc1F	Pf growth 48h 2.6µM
NC(=O)C1(N2CCCCC2)CCN(C(=O)Nc2ccccc2C(F)(F)F)CC1	Pf growth 96h 1.7µM
COc1cc(CNS(=O)(=O)c2ccc3c(c2)CC(C)N3C(C)=O)cc(OC)c1OC (stereo not drawn)	Pf growth 96h 5.9µM, Pf growth 48h inconclusive
CCCCn1nnnc1NCc1ccc(C)s1	none
O=C(CCc1ccc(S(=O)(=O)N2CCOCC2)cc1)Nc1ccc(F)c(F)c1F	none (no result: Pf growth 96h, NS1 function inh, Pf growth 48h)
S=C(NCc1ccccc1Cl)NC1CCCC1	none
OCCN(CCO)c1ncnc2nc[nH]c12	none (no result: Pf growth 96h, SARS PLP yeast, Pf growth 48h)
O=[N+]([O-])c1ccc2nc(Cl)nc(-c3ccccc3)c2c1	none
CCOc1ccccc1NC(=O)CCSc1nc2n[nH]c(C)c2c(=N)n1-c1ccccc1Cl	Pf growth 48h 12µM
CCCCn1c(=O)[nH]c(=O)c2c1ncn2Cc1ccco1	Pf growth 96h inconclusive (no result: Pf growth 48h)
COc1cc2cc(CCOC(=O)c3ccco3)oc(=O)c2cc1OC	Pf growth 96h inconclusive (no result: NS1 function inh)
Fc1ccc(CN2CCC(Cc3ccccc3)CC2)cc1F	Pf growth 96h inconclusive
CCCc1ccc(S(=O)(=O)N/N=C(/C)c2ccc3c(c2)OCO3)cc1	none
CN(C1CCCCC1)S(=O)(=O)c1ccc(S(=O)(=O)N2CCCC2)cc1	Pf growth 96h 1.65µM, Pf growth 48h inconclusive
CSCCC(NC(=O)c1ccccc1Br)C(=O)NNC(=O)c1ccncc1 (stereo not drawn)	none (no result: NS1 function inh)
